The supplement of paper PMC8540655
A number with no mark means an inactive call.

Test system: Aedes aegypti larvae
Test: larval motility relative to same well at 0 h (fraction); higher = more motile (less active compound), active = 0.4 or less
Details: 10 µM; 2 h
Summary of the method: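 Aedes aegypti larvae were hatched at 25 °C in pond salt solution with yeast, collected after 18–24 h, and dispensed at about 10 per well (100 µL) in 96-well plates. Compounds were tested at 10 µM in 1% v/v DMSO, and each plate carried solvent and larvicide control wells. INVAPP movies of 200 frames at 100 ms intervals were recorded at 0, 2 and 24 h, and each value is the median of three independent larval batches. Relative motility is each well's score divided by that same well's starting score.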

Row | SMILES | larval motility
1 | CC(C)Nc1nc2cc(Cl)c(Cl)cc2n1[C@H]1O[C@@H](CO)[C@H](O)[C@@H]1O | 1.1
2 | COC(=O)Nc1nc2cc(S(=O)c3ccccc3)ccc2[nH]1 (stereo unspecified) | 0.769
3 | O=S(=O)(NCB(O)O)c1cc2c(Cl)ccc(Cl)c2s1 | 0.568
4 | CC(=O)N[C@H](C)C(=O)N[C@H](Cc1ccccc1)C(=O)O | 0.496
5 | CCc1nc(N)nc(N)c1C#CC(C)c1cc(OC)cc(-c2ccncc2)c1 (stereo unspecified) | 0.87
6 | CC#C[C@]1(O)CC[C@H]2[C@@H]3CCC4=CC(=O)CCC4=C3[C@@H](c3ccc(N(C)C)cc3)C[C@@]21C | 0.693
7 | O=C(NCCN1CCCCC1)c1cccc(C(F)(F)F)c1 | 0.912
8 | NC[C@H]1OB(O)c2c(OCCCO)cccc21 | 1.28
9 | O=P(O)(O)C(CCCc1cccc(Oc2ccccc2)c1)S(=O)(=O)O (stereo unspecified) | 0.663
10 | O=S(=O)(Nc1ccccc1)c1ccc(NC(=S)Nc2ccccc2)cc1 | 0.779
11 | Cc1[nH]c2ccccc2c1CCNCc1ccc(/C=C/C(=O)NO)cc1 | 1.05
12 | O=C1[C@H](CC[C@H](O)c2ccc(F)cc2)[C@@H](c2ccc(O)cc2)N1c1ccc(F)cc1 | 0.873

Same assay, conditions: 10 µM; 24 h

Row | SMILES | larval motility
13 | CC[C@H]1OC(=O)[C@H](C)[C@@H](O[C@H]2C[C@@](C)(OC)[C@@H](O)[C@H](C)O2)[C@H](C)[C@@H](O[C@@H]2O[C@H](C)C[C@H](N(C)C)[C@H]2O)[C@](C)(O)C[C@@H](C)C(=O)[C@H](C)[C@@H](O)[C@]1(C)O | 0.824
14 | O=C1C=C(c2ccccc2)S(=O)(=O)c2ccccc21 | 1.01
15 | O=C(Nc1ccc(-c2ccccc2)cc1)C1=C(O)C(Cc2ccccc2)OC1=O (stereo unspecified) | 0.946
16 | Cc1cccc(CC(=O)N[C@H]2CCOC2=O)c1 | 1.31
17 | CCc1cc(Nc2cc(=O)n(CCN3CCN(C(=O)c4ccccc4)CC3)c(=O)[nH]2)ccc1C | 1.07
18 | COc1ccc(C[C@@H](C)[C@@H](C)Cc2ccc(OC)c(OC)c2)cc1OC | 0.813
19 | COc1ccc(COc2cc3oc(=O)c4cc(C(C)O)ccc4c3cc2OC)cc1 (stereo unspecified) | 1.2
20 | Fc1ccc(-n2cc(Cn3c(-c4cccc(F)c4)nc4ccccc43)nn2)cc1 | 0.415
21 | O=C(CCc1ccc2c(c1)OCO2)NCc1ccc(-c2ccccc2F)cc1 | 0.677
22 | CC[C@@H](CO)NCCN[C@@H](CC)CO | 0.604
23 | O=C(NCc1ccc(F)cc1)c1c(O)c2ncccc2[nH]c1=O | 0.908
24 | COc1ccc2c(c1OC)C(=O)OC2C1c2c(cc3c(c2OC)OCO3)CCN1C (stereo unspecified) | 0.828
25 | O=[N+]([O-])c1ccc2c(CCc3c[nH]c4ccccc34)c[nH]c2c1 | 0.813
26 | CC(C)(C)c1ccc(C(Cn2cccc(C(F)(F)F)c2=O)NC2Cc3ccccc3C2)cc1 (stereo unspecified) | 0.846
27 | Nc1nc(O)c2ncn(COC(CO)CO)c2n1 | 0.821
28 | COc1cc(NCc2ccc3nc(N)nc(N)c3c2C)cc(OC)c1OC | 0.356 (active)
29 | Cc1cc(CCCOc2c(C)cc(-c3noc(C(F)(F)F)n3)cc2C)on1 | 0.903
30 | Cc1cc(CCOc2c(C)cc(-c3nnn(C)n3)cc2C)on1 | 0.768
31 | COc1ccc(C2CNC(=O)C2)cc1OC1CCCC1 (stereo unspecified) | 0.959
32 | O=C(N[C@H](Cc1cccc2ccccc12)C(=O)NCCc1c[nH]cn1)C1Cc2ccccc2C1 | 0.952

Row | SMILES | larval motility
33 | Cc1nc(Nc2ccc(F)cc2)nc(N2CCc3ccccc3C2C)c1C (stereo unspecified) | 0.644
34 | C[C@H](c1cccc2ccccc12)N(C)Cc1ccccc1 | 1.26
35 | COc1cc(NC(=O)CN2C(=O)NC(c3ccccc3)(c3ccccc3)C2=O)cc(OC)c1 | 1.08
36 | NC(=O)c1cnc2ccc(S(=O)(=O)c3ccccc3)cc2c1Nc1ccc(O)cc1 | 1.01
37 | CCN(CC)S(=O)(=O)c1ccc(Cl)c(C(=O)Nc2sc3c(c2C#N)CCCC3)c1 | 2.15
38 | NNC(=O)c1ccncc1 | 0.744
39 | Cc1ccccc1NC(=O)Nc1cccc([N+](=O)[O-])c1 | 1.34
40 | CC(C)Nc1nc2cc(Cl)c(Cl)cc2n1[C@H]1O[C@@H](CO)[C@H](O)[C@@H]1O | 0.602
41 | COC(=O)Nc1nc2cc(S(=O)c3ccccc3)ccc2[nH]1 (stereo unspecified) | 0.934
42 | O=S(=O)(NCB(O)O)c1cc2c(Cl)ccc(Cl)c2s1 | 0.742
43 | CC(=O)N[C@H](C)C(=O)N[C@H](Cc1ccccc1)C(=O)O | 0.597
44 | CCc1nc(N)nc(N)c1C#CC(C)c1cc(OC)cc(-c2ccncc2)c1 (stereo unspecified) | 0.417
45 | CC#C[C@]1(O)CC[C@H]2[C@@H]3CCC4=CC(=O)CCC4=C3[C@@H](c3ccc(N(C)C)cc3)C[C@@]21C | 0.826
46 | O=C(NCCN1CCCCC1)c1cccc(C(F)(F)F)c1 | 1.4
47 | NC[C@H]1OB(O)c2c(OCCCO)cccc21 | 1.61
48 | O=P(O)(O)C(CCCc1cccc(Oc2ccccc2)c1)S(=O)(=O)O (stereo unspecified) | 0.88
49 | O=S(=O)(Nc1ccccc1)c1ccc(NC(=S)Nc2ccccc2)cc1 | 0.792
50 | Cc1[nH]c2ccccc2c1CCNCc1ccc(/C=C/C(=O)NO)cc1 | 1.18
51 | O=C1[C@H](CC[C@H](O)c2ccc(F)cc2)[C@@H](c2ccc(O)cc2)N1c1ccc(F)cc1 | 1.08
